Experimental data reported in PubChem BioAssay AID1159580 (chemical genetic matrix, 2015).
The whole screen tested about 5,500 compounds, of which about 2,000 (36%) were called active. About 18% were inconclusive and are not listed. Rule as the data show it: active = normalized growth mostly below about 0.91 (no sharp cut-off); inconclusive = no clear call, values can overlap the other calls; inactive = mostly above about 0.92. Some of the results follow.

Experiment: chemical genetic growth profiling, strain panel (AID 1159580);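 also: tested at 20 µM; growth read once vehicle control cultures reached saturation at 30 °C; 1 = growth at the plate median or of vehicle wells; lower values mean less growth of the strain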
Settings: growth OD
[1] = S. cerevisiae deletion strains, locus YCL061C, strain MRC1, active compounds read low
[2] = S. cerevisiae deletion strains, locus YHR030C, strain SLT2, active compounds read low
[3] = S. cerevisiae deletion strains, locus YJL187C, strain SWE1, active compounds read low

Measured: normalized growth

COc1cc(C(=O)NCCCCCC(=O)O)cc(OC)c1OC
inactive: S. cerevisiae deletion strains, locus YAL021C, strain ccr4, active compounds read low 0.976 | S. cerevisiae deletion strains, locus YAL026C, strain drs2, active compounds read low 0.981 | S. cerevisiae deletion strains, locus YAL030W, strain snc1, active compounds read low 0.959 | S. cerevisiae deletion strains, locus YBL061C, strain skt5, active compounds read low 0.973 | S. cerevisiae deletion strains, locus YBR009C, strain hhf1, active compounds read low 0.977 | S. cerevisiae deletion strains, locus YBR023C, strain chs3, active compounds read low 0.986 | S. cerevisiae deletion strains, locus YBR171W, strain sec66, active compounds read low 0.97 | S. cerevisiae deletion strains, locus YBR231C, strain swc5, active compounds read low 0.978 | S. cerevisiae deletion strains, locus YBR279W, strain paf1, active compounds read low 0.979 | S. cerevisiae deletion strains, locus YCL011C, strain gbp2, active compounds read low 0.977 | S. cerevisiae deletion strains, locus YCL016C, strain dcc1, active compounds read low 0.982 | [1] 0.995 | S. cerevisiae deletion strains, locus YCL069W, strain vba3, active compounds read low 0.984 | S. cerevisiae deletion strains, locus YCR088W, strain abp1, active compounds read low 0.986 | S. cerevisiae deletion strains, locus YDL005C, strain med2, active compounds read low 0.973 | S. cerevisiae deletion strains, locus YDL040C, strain nat1, active compounds read low 0.981 | S. cerevisiae deletion strains, locus YDR001C, strain nth1, active compounds read low 0.969 | S. cerevisiae deletion strains, locus YDR069C, strain doa4, active compounds read low 0.973 | S. cerevisiae deletion strains, locus YDR137W, strain rgp1, active compounds read low 0.975 | S. cerevisiae deletion strains, locus YDR159W, strain sac3, active compounds read low 0.966 | S. cerevisiae deletion strains, locus YDR195W, strain ref2 0.966 | S. cerevisiae deletion strains, locus YDR297W, strain sur2, active compounds read low 0.962 | S. cerevisiae deletion strains, locus YDR334W, strain swr1, active compounds read low 0.935 | S. cerevisiae deletion strains, locus YDR335W, strain msn5, active compounds read low 0.975 | S. cerevisiae deletion strains, locus YDR392W, strain spt3, active compounds read low 0.983 | S. cerevisiae deletion strains, locus YEL003W, strain gim4, active compounds read low 0.98 | S. cerevisiae deletion strains, locus YEL037C, strain rad23, active compounds read low 0.985 | S. cerevisiae deletion strains, locus YEL061C, strain CIN8 (second series), active compounds read low 0.974 | S. cerevisiae deletion strains, locus YER015W, strain faa2, active compounds read low 0.972 | S. cerevisiae deletion strains, locus YER016W, strain bim1, active compounds read low 0.981 | S. cerevisiae deletion strains, locus YER111C, strain swi4, active compounds read low 0.979 | S. cerevisiae deletion strains, locus YER155C, strain BEM2 (second series), active compounds read low 0.969 | S. cerevisiae deletion strains, locus YFR010W, strain ubp6, active compounds read low 0.966 | S. cerevisiae deletion strains, locus YGL167C, strain pmr1, active compounds read low 0.986 | S. cerevisiae deletion strains, locus YGL173C, strain kem1, active compounds read low 0.959 | S. cerevisiae deletion strains, locus YGL227W, strain vid30, active compounds read low 0.976 | S. cerevisiae deletion strains, locus YGL240W, strain doc1, active compounds read low 0.972 | S. cerevisiae deletion strains, locus YGL253W, strain hxk2, active compounds read low 0.986 | S. cerevisiae deletion strains, locus YHR013C, strain ard1, active compounds read low 0.973 | S. cerevisiae deletion strains, locus YHR027C, strain rpn1, active compounds read low 0.964 | [2] 0.972 | S. cerevisiae deletion strains, locus YHR079C, strain IRE1, active compounds read low 0.974 | S. cerevisiae deletion strains, locus YHR142W, strain chs7, active compounds read low 0.981 | S. cerevisiae deletion strains, locus YJL092W, strain hpr5, active compounds read low 0.994 | S. cerevisiae deletion strains, locus YJL095W, strain BCK1 (second series), active compounds read low 0.977 | S. cerevisiae deletion strains, locus YJL095W, strain BCK1, active compounds read low 1.02 | S. cerevisiae deletion strains, locus YJL115W, strain asf1, active compounds read low 0.975 | S. cerevisiae deletion strains, locus YJL129C, strain trk1, active compounds read low 0.999 | S. cerevisiae deletion strains, locus YJL154C, strain vps35, active compounds read low 0.97 | S. cerevisiae deletion strains, locus YJL164C, strain tpk1, active compounds read low 0.998 | S. cerevisiae deletion strains, locus YJL166W, strain qcr8, active compounds read low 0.974 | [3] 0.983 | S. cerevisiae deletion strains, locus YJR066W, strain TOR1, active compounds read low 0.923 | S. cerevisiae deletion strains, locus YKL160W, strain elf1, active compounds read low 0.992 | S. cerevisiae deletion strains, locus YKR026C, strain gcn3, active compounds read low 0.993 | S. cerevisiae deletion strains, locus YKR091W, strain srl3, active compounds read low 0.984 | S. cerevisiae deletion strains, locus YLL001W, strain dnm1, active compounds read low 0.998 | S. cerevisiae deletion strains, locus YLL026W, active compounds read low 0.964 | S. cerevisiae deletion strains, locus YLL041C, strain sdh2, active compounds read low 0.981 | S. cerevisiae deletion strains, locus YLR027C, strain aat2, active compounds read low 0.977 | S. cerevisiae deletion strains, locus YLR113W, strain HOG1, active compounds read low 1.01 | S. cerevisiae deletion strains, locus YLR221C, strain rsa3, active compounds read low 0.991 | S. cerevisiae deletion strains, locus YLR258W, strain gsy2, active compounds read low 0.987 | S. cerevisiae deletion strains, locus YLR262C, strain YPT6 (second series), active compounds read low 0.962 | S. cerevisiae deletion strains, locus YLR320W, strain mms22, active compounds read low 0.985 | S. cerevisiae deletion strains, locus YLR342W, strain FKS1, active compounds read low 0.985 | S. cerevisiae deletion strains, locus YLR357W, strain rsc2, active compounds read low 1.01 | S. cerevisiae deletion strains, locus YLR370C, strain arc18, active compounds read low 0.973 | S. cerevisiae deletion strains, locus YLR384C, strain iki3, active compounds read low 0.975 | S. cerevisiae deletion strains, locus YML120C, strain ndi1, active compounds read low 0.987 | S. cerevisiae deletion strains, locus YMR058W, strain fet3, active compounds read low 0.974 | S. cerevisiae deletion strains, locus YMR125W, strain sto1, active compounds read low 0.979 | S. cerevisiae deletion strains, locus YMR129W, active compounds read low 0.995 | S. cerevisiae deletion strains, locus YMR205C, strain PFK2, active compounds read low 0.968 | S. cerevisiae deletion strains, locus YMR231W, strain pep5, active compounds read low 0.991 | S. cerevisiae deletion strains, locus YNL071W, strain lat1, active compounds read low 0.985 | S. cerevisiae deletion strains, locus YNL183C, strain NPR1, active compounds read low 0.935 | S. cerevisiae deletion strains, locus YNL209W, strain ssb2, active compounds read low 0.977 | S. cerevisiae deletion strains, locus YNL248C, strain rpa49, active compounds read low 0.986 | S. cerevisiae deletion strains, locus YNL322C, strain KRE1 (second series), active compounds read low 0.966 | S. cerevisiae deletion strains, locus YNR049C, strain mso1, active compounds read low 0.976 | S. cerevisiae deletion strains, locus YOR001W, strain rrp6, active compounds read low 0.977 | S. cerevisiae deletion strains, locus YOR070C, strain gyp1, active compounds read low 0.978 | S. cerevisiae deletion strains, locus YOR080W, strain dia2, active compounds read low 0.974 | S. cerevisiae deletion strains, locus YOR083W, strain WHI5, active compounds read low 0.98 | S. cerevisiae deletion strains, locus YOR106W, strain vam3, active compounds read low 0.979 | S. cerevisiae deletion strains, locus YOR231W, strain MKK1, active compounds read low 0.99 | S. cerevisiae deletion strains, locus YOR265W, strain rbl2, active compounds read low 0.973 | S. cerevisiae deletion strains, locus YOR270C, strain vph1, active compounds read low 0.996 | S. cerevisiae deletion strains, locus YOR290C, strain snf2, active compounds read low 0.976 | S. cerevisiae deletion strains, locus YPL051W, strain arl3, active compounds read low 0.988 | S. cerevisiae deletion strains, locus YPL078C, strain atp4, active compounds read low 0.98 | S. cerevisiae deletion strains, locus YPL106C, strain sse1, active compounds read low 0.916 | S. cerevisiae deletion strains, locus YPL240C, strain hsp82, active compounds read low 0.982 | S. cerevisiae deletion strains, locus YPL256C, strain CLN2, active compounds read low 0.93

CC(OCc1ccccc1)C(NC(=O)OC(C)(C)C)C(N)=O (centres undefined)
inactive: S. cerevisiae deletion strains, locus YAL013W, strain DEP1, active compounds read low 0.998 | S. cerevisiae deletion strains, locus YBR229C, strain ROT2, active compounds read low 0.994 | [1] 0.993 | S. cerevisiae deletion strains, locus YDL101C, strain DUN1, active compounds read low 0.993 | S. cerevisiae deletion strains, locus YDL134C, strain PPH21, active compounds read low 0.994 | S. cerevisiae deletion strains, locus YDR150W, strain NUM1, active compounds read low 0.985 | S. cerevisiae deletion strains, locus YEL061C, strain CIN8, active compounds read low 0.988 | S. cerevisiae deletion strains, locus YGR078C, strain PAC10, active compounds read low 0.997 | [2] 0.903 | S. cerevisiae deletion strains, locus YHR087W, strain rtc3, active compounds read low 0.988 | [3] 1 | S. cerevisiae deletion strains, locus YJR043C, strain POL32, active compounds read low 0.974 | S. cerevisiae deletion strains, locus YJR075W, strain HOC1, active compounds read low 1.02 | S. cerevisiae deletion strains, locus YLR039C, strain RIC1, active compounds read low 0.977 | S. cerevisiae deletion strains, locus YLR058C, strain SHM2 (second series), active compounds read low 1 | S. cerevisiae deletion strains, locus YLR085C, strain ARP6, active compounds read low 1.02 | S. cerevisiae deletion strains, locus YLR262C, strain YPT6, active compounds read low 0.864 | S. cerevisiae deletion strains, locus YML094W, strain GIM5, active compounds read low 1.04 | S. cerevisiae deletion strains, locus YMR219W, strain ESC1, active compounds read low 0.991 | S. cerevisiae deletion strains, locus YMR263W, strain SAP30, active compounds read low 0.976 | S. cerevisiae deletion strains, locus YMR307W, strain GAS1, active compounds read low 1.07 | S. cerevisiae deletion strains, locus YNL153C, strain GIM3, active compounds read low 0.998 | S. cerevisiae deletion strains, locus YNL298W, strain CLA4 (second series), active compounds read low 0.974 | S. cerevisiae deletion strains, locus YNL322C, strain KRE1, active compounds read low 0.985 | S. cerevisiae deletion strains, locus YNR030W, strain Alg12, active compounds read low 0.961 | S. cerevisiae deletion strains, locus YPL055C, strain LGE1, active compounds read low 1.02 | S. cerevisiae deletion strains, locus YPL241C, strain CIN2, active compounds read low 1 | S. cerevisiae deletion strains, locus YPR135W, strain CTF4, active compounds read low 0.9 | S. cerevisiae strains, strain wild type, active compounds read low 0.971
